A selection: hits, their analogues and other compounds. The true share with any hit is near 19%.
Marburg entry inh = qHTS for inhibitors of binding or entry into cells for Marburg Virus; Marburg virus pseudotyped entry inhibition, cell reporter; Potency, µM (doses to about 37.8 µM), most hits filed as inhibitors; hit rate 1.8% among 300,000; AID 540276, 2011; calls by dose curve; tested in HEK293 cells
Pf growth 96h = Primary qHTS for delayed death inhibitors of the malarial parasite plastid, 96 hour incubation. P. falciparum luciferase reporter growth, 96 h. Potency, µM (top dose mostly 28.7 µM), most hits filed as inhibitors. hit rate 6.9% among 320,000
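Cell-based qHTS: luciferase-tagged P. falciparum in erythrocytes (2% hematocrit, 0.05% parasitemia final) incubated with compounds for 96 hours, 37 C, 5% CO2; luciferase detection reagent then added and luminescence measured.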
CHX counter = Cycloheximide Counterscreen for Small Molecule Inhibitors of Shiga Toxin; cell reporter, cycloheximide protein synthesis inhibition counterscreen; hit rate 12% among 300,000; max response, %; in the data active = max response mostly above about 13%, no sharp cut-off; inactive = mostly below about 14%; note: read at 38.3 µM for the half of the compounds with a filed dose
Shiga toxin inh = A qHTS for Small Molecule Inhibitors of Shiga Toxin | Vero cells, Shiga toxin protein synthesis inhibition reporter | inhibition, % at 38.7 µM | hit rate 9.2% among 290,000 | AID 2315, 2010; in the data active = inhibition mostly above about 28%, no sharp cut-off; inactive = mostly below about 43%
Lassa entry inh = qHTS for Inhibitors of binding or entry into cells for Lassa Virus | Potency, µM (doses to about 37.9 µM), actives largely listed as inhibitors | hit rate 1.2% among 300,000 | Lassa virus pseudotype entry inhibition, cell reporter; calls by dose curve; tested in HEK293 cells; note: nearly all actives have a fitted effect of over 50% in size
Pf growth 48h = Primary qHTS for delayed death inhibitors of the malarial parasite plastid, 48 hour incubation; hit rate 5.9% among 310,000; Potency, µM (doses to about 28.7 µM), usual class: inhibitors; AID 504832, 2011; P. falciparum luciferase growth in erythrocytes, 48 h
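Parasite viability was followed by luminescence of a genomically integrated firefly luciferase. Cultures held 0.1% parasitemia at 2% hematocrit (final), incubated under 5% CO2 at 37 C.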
Of the large screens only hits and unclear results are named; the others gave an inactive call. Unless noted, calls come from the whole dose curve; as a rule, active = well fitted inhibition curve with a large enough effect; inconclusive = small, poorly fitted or top-dose-only effect, or another doubt; inactive = no such curve, though single readings can be large or run the other way.

Nc1nn(-c2ccccc2)nc1C(=O)OCc1ccc(Cl)cc1	none (no result: Pf growth 96h, CHX counter, Shiga toxin inh, Pf growth 48h)
CCn1nnnc1NC(=O)c1cccc(OC)c1	Marburg entry inh inconclusive, CHX counter 32, Shiga toxin inh 83 (no result: Lassa entry inh)
N#CC1=C(N)Oc2cc(N)ccc2C1c1cccnc1 (stereo unspecified)	Marburg entry inh 16µM
COC(=O)c1nc2nc(C)cc(C(F)(F)F)n2n1	Pf growth 96h 12µM
CCC(=O)N1CCC(c2ccc(OC)cc2)=N1	CHX counter 36, Shiga toxin inh 38
COc1cc(/C=C/c2cc(C(=O)O)c3ccccc3n2)ccc1OC(F)F	none (no result: Marburg entry inh, Lassa entry inh)
CCOC(=O)c1c(CN2CCN(C)CC2)n(C)c2cc(Br)c(OC)cc12	Marburg entry inh inconclusive, Lassa entry inh inconclusive, Pf growth 48h 15µM
COc1cccc(NC(=O)c2sc3nc4n(c(=O)c3c2C)CCC4)c1	Pf growth 96h inconclusive, CHX counter 49, Shiga toxin inh 69, Lassa entry inh inconclusive (no result: Marburg entry inh)
C=CCNC(=O)N1CCC(n2nccc2NC(=O)CCCc2ccccc2)CC1	Pf growth 96h inconclusive (no result: Marburg entry inh, Lassa entry inh)
C=C(C)CNC(=S)N/N=C/c1ccc(N2CCOCC2)cc1	Marburg entry inh inconclusive, Pf growth 96h inconclusive, Lassa entry inh inconclusive, Pf growth 48h inconclusive
CC(C)CCn1c(N2CCc3ccccc3C2)nc2c1c(=O)[nH]c(=O)n2C	Pf growth 96h inconclusive, Pf growth 48h inconclusive (no result: Marburg entry inh, Lassa entry inh)
Cc1ccc(NC(=S)N2CCCC(O)C2)cc1 (stereo unspecified)	CHX counter 20, Shiga toxin inh 69
FC(F)(F)c1nnc2c(Sc3ccc(Cl)cc3)nc3ccccc3n12	Pf growth 48h inconclusive
Cc1ccc(CN2CCN(Cc3cnc(N4CCOCC4)s3)CC2CCO)cc1 (stereo unspecified)	Pf growth 96h inconclusive (no result: Marburg entry inh, Lassa entry inh)
Cc1ccccc1SCC(=O)OCC(=O)Nc1ccc(N(C)C)cc1	Pf growth 48h inconclusive (no result: Marburg entry inh, Lassa entry inh)
C=CCn1c(=N)n(CC(O)c2ccco2)c2ccccc21 (stereo unspecified)	Marburg entry inh inconclusive
Cc1ccc(C2CCN(C(=O)Nc3ccc(F)cc3)C2)cc1 (stereo unspecified)	Marburg entry inh inconclusive, Pf growth 96h inconclusive, CHX counter 19.2, Shiga toxin inh 89.4, Lassa entry inh inconclusive
CN(C)S(=O)(=O)c1cccc(NC(=O)c2cc(=O)[nH]c3ccccc23)c1	none (no result: Marburg entry inh, Lassa entry inh)
Cn1c(=O)c2c(nc(NCCO)n2CCc2ccccc2)n(C)c1=O	Marburg entry inh inconclusive, Pf growth 96h 10.4µM
CCOC(=O)C1CCN(C(=O)CN(c2cc(Cl)ccc2OC)S(=O)(=O)c2ccccc2)CC1	Pf growth 96h inconclusive, Lassa entry inh inconclusive, Pf growth 48h 14.7µM
Cc1ccc(C(=O)Nc2ccccc2N2CCN(C(=O)C(C)C)CC2)cc1	Lassa entry inh inconclusive, Pf growth 48h 9.3µM (no result: Pf growth 96h)
Cc1ccc(CC(=O)Nc2cccc(C)n2)cc1	CHX counter 33, Shiga toxin inh 69, Lassa entry inh inconclusive
CCOC(=O)Cn1ccc(NC(=O)c2ccc3c(c2)OCO3)n1	CHX counter 31 (no result: Marburg entry inh, Lassa entry inh)
COc1ccc(-c2cc(C(F)F)n3ncc(C(=O)N4CCN5CCCC5C4)c3n2)cc1 (stereo unspecified)	Marburg entry inh inconclusive, Pf growth 96h 9.3µM, Lassa entry inh inconclusive, Pf growth 48h inconclusive
Cc1cccc(-c2nsc(SCC(=O)Nc3ccc4c(c3)OCO4)n2)c1	Marburg entry inh inconclusive, CHX counter 27, Shiga toxin inh 36, Pf growth 48h inconclusive
COc1ccc(C2C(C(=O)NCCCN3CCOCC3)c3ccccc3C(=O)N2c2ccc(OC)cc2)cc1 (stereo unspecified)	Marburg entry inh inconclusive, Lassa entry inh inconclusive
O=C(Nc1cccs1)Nc1c(F)c(F)cc(F)c1F	Pf growth 96h 4.7µM, Pf growth 48h inconclusive
CCOc1ccc(/C=C2\SC(=O)N(c3ccc(O)cc3)C2=O)cc1OC	CHX counter 20 (no result: Marburg entry inh, Lassa entry inh)
Cc1ccc(NC(=O)c2noc3c2CCCCC3)cc1C	Marburg entry inh inconclusive, Pf growth 96h inconclusive, CHX counter 43, Shiga toxin inh 107, Lassa entry inh inconclusive
COc1cccc(C2=CC(c3cccs3)n3nnnc3N2)c1 (stereo unspecified)	Marburg entry inh inconclusive, CHX counter 41, Shiga toxin inh 48, Lassa entry inh inconclusive (no result: Pf growth 48h)
Cn1c(CC(=O)Nc2ccc(Cl)c(Cl)c2)nnc1SCC(=O)Nc1nccs1	none (no result: Pf growth 48h)
Cc1cccc(Nc2nn3c(=O)c4ccccc4nc3s2)c1	Marburg entry inh inconclusive, Shiga toxin inh 55.4
FC(F)Sc1ccc(NC(=S)NCC2CCCCC2)cc1	none (no result: Pf growth 48h)
OCC1CN1C1CCCCC1 (stereo unspecified)	none (no result: Pf growth 96h, CHX counter, Shiga toxin inh, Pf growth 48h)
O=c1c2ccccc2nc2sc(Nc3cccc4ccccc34)nn12	Pf growth 96h inconclusive (no result: Marburg entry inh, CHX counter, Shiga toxin inh, Lassa entry inh)
O=C(NN1CCOCC1)c1ccc(Cl)c([N+](=O)[O-])c1	CHX counter 26.6, Shiga toxin inh 61.5 (no result: Marburg entry inh, Lassa entry inh)
CC(=O)Nc1ccc(C(=O)Nc2cccc(S(=O)(=O)N(C)c3ccccc3)c2)cc1	Pf growth 96h inconclusive, Pf growth 48h 9.3µM (no result: Marburg entry inh, CHX counter, Shiga toxin inh, Lassa entry inh)
COc1cc(C)ccc1OCCOCCOc1ccccc1Br	Pf growth 96h 2.6µM
O=C(O)COCCN1CCN(C(c2ccccc2)c2ccc(Cl)cc2)CC1 (stereo unspecified)	Marburg entry inh inconclusive (no result: Pf growth 96h)
CCOc1cc(NC(=O)c2ccccn2)c(OCC)cc1NC(=O)CC(C)C	Pf growth 96h 3.7µM, Pf growth 48h 13.1µM
O=C(Nc1nnc(S(=O)(=O)N2CCOCC2)s1)c1cccc(F)c1	CHX counter 20.5, Shiga toxin inh 30.9 (no result: Marburg entry inh)
CC(=O)Nc1cccc(-c2nc3ccccc3s2)c1	Marburg entry inh inconclusive, Pf growth 96h inconclusive, CHX counter 36, Shiga toxin inh 98
CCOC(=O)C1CCN(C(=O)c2ccccc2NS(=O)(=O)c2ccccc2)CC1	none
CCN1C(=O)[C@@H]2[C@@H](c3ccc(-c4ccc(C(C)=O)cc4)c(OC)c3)N3CCC[C@@]3(C(=O)OC)[C@@H]2C1=O	Pf growth 96h 6.57µM, Pf growth 48h 10.4µM (no result: Marburg entry inh, CHX counter, Shiga toxin inh, Lassa entry inh)
Cc1c(NC(=O)c2ccc(S(=O)(=O)N(C)c3ccccc3)cc2)c(=O)n(-c2ccccc2)n1C	Marburg entry inh inconclusive
CCCCCCCC(=O)OCC(O)CO (stereo unspecified)	none
CCS(=O)(=O)N1Cc2ccccc2CC1C(=O)N(C)Cc1ccc(OC)c(F)c1 (stereo unspecified)	Marburg entry inh inconclusive, Pf growth 96h inconclusive (no result: Lassa entry inh)
O=C(CSc1ncccc1C(=O)O)NC1CCCCCCC1	none (no result: Marburg entry inh, Lassa entry inh)

Screens deposited in PubChem BioAssay by National Center for Advancing Translational Sciences (NCATS).
